PubChem BioAssay AID488847 (NMMLSC, 2010)
About 1,900 (0.58%) of roughly 330,000 compounds were called active. Many of the other results were omitted from the sample, so actives are more common in it than they were. A number with no mark means an inactive call.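 The calls were made as follows: active = inhibition of aptamer binding above 40%, roughly 3 SD of noise, on plates passing a quality check; inactive = the rest.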

Biological target: Beta-adrenergic receptor kinase 1 (Homo sapiens) (UniProt P25098)
Sequence (P25098 whole entry, looked up): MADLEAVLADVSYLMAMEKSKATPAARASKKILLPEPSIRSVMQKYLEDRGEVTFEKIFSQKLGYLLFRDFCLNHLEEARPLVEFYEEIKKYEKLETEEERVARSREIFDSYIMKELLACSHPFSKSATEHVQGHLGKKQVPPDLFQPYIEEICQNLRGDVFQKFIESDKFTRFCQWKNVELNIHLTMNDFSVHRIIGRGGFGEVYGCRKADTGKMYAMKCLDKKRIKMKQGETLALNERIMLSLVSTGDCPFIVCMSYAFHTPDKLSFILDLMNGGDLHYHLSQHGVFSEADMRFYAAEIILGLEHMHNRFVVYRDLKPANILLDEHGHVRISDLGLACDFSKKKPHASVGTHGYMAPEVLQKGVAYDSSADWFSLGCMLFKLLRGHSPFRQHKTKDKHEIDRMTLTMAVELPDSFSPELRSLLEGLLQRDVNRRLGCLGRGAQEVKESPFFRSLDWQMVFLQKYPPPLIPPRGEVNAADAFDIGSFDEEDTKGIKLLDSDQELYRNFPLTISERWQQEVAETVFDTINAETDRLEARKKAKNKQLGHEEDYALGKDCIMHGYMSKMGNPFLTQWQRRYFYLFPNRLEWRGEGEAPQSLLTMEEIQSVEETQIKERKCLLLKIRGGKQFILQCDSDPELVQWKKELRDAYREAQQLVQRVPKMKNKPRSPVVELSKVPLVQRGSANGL
Assay: compounds blocking aptamer binding on GRK2 – biochemical, human GRK2, bead flow cytometry, HTS, primary screen (AID 488847);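 also: median bead fluorescence of bound FAM aptamer so fluorescent compounds give negative values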
Details: FAM-aptamer displacement from GRK2, at 10 µM, active compounds read high

| SMILES | inhibition of aptamer binding |
| --- | --- |
| CCCCn1nc(C(=O)OCC(=O)Nc2sccc2C(N)=O)c2ccccc2c1=O | 84% (active) |
| Cc1ccc(C(C)NC(=O)Cn2nc(C)c([N+](=O)[O-])c2C)cc1 (stereo not given) | 2% |
| CCN(CC(=O)NCc1ccc(Cl)cc1)C(=O)c1c(C)noc1C | 0% |
| O=C(CNC(=O)c1n[nH]c2ccccc12)Nc1cc(Cl)ccc1Cl | 0% |
| CCCC/S(C)=N/S(=O)(=O)c1ccc(C)cc1 (stereo not given) | 1% |
| O=C(OCc1ccccc1F)c1ccc2c(c1)OCCO2 | 0% |
| CN=C(Nc1cccc(S(=O)(=O)N2CCOCC2)c1)c1ccccc1 | 79% (active) |
| CCOC(=O)c1cc(-c2nnc(-c3cc(OC)c(OC)c(OC)c3)o2)c(C)nc1C | 1% |
| CCOC(=O)c1cc2c(ccn2C)n1CC(=O)N1CCC(C)CC1 | 1% |
| O=c1c([N+](=O)[O-])cccn1Cc1ccc(F)cc1Cl | 0% |
| CC(=O)c1c(C)[nH]c(C(=O)N2CCN(S(=O)(=O)c3ccc(F)c(F)c3)CC2)c1C | 1% |
| Cc1nn(C)c(Cl)c1CN1CCC(n2nccc2NC(=O)C2CCCC2)CC1 | 4% |
| C=CC[C@@H](CC(=O)N[C@H](CO)Cc1ccccc1)C(=O)N[C@H](C)COC(=O)[C@@H](CC=C)Cc1ccc(F)cc1 | 26% |
| Cc1cc2c(cc1S(=O)(=O)CCC(=O)NCc1ccccc1)OCC(=O)N2 | 2% |
| CC(C)(C)NC(=O)/C(=C/c1cccnc1)NC(=O)c1ccco1 | 4% |
| CCOC(=O)C(C)n1cnc2scc(-c3ccc(C)c(C)c3)c2c1=O (stereo not given) | 64% (active) |
| Cc1ccc(C(CNC(=O)Nc2ccccc2)N2CCN(C)CC2)cc1 (stereo not given) | 0% |
| COc1ccc(C2CC(c3ccc([N+](=O)[O-])cc3)=NN2C(C)=O)cc1 (stereo not given) | 0% |
| COc1ccc(Cn2c(=S)[nH]c3cc(C(=O)N4CCCCC4)ccc3c2=O)cc1 | 2% |
| O=C(O)c1ccc2c(c1)C(=O)N(c1ccc(/C=C/C(=O)c3ccccc3)cc1)C2=O | 46% (active) |

| SMILES | inhibition of aptamer binding |
| --- | --- |
| CCOc1ccccc1C(=O)NCc1ccco1 | 50% (active) |
| O=C(NNc1ncnc2c1cnn2-c1ccccc1)c1ccco1 | 97% (active) |
| O=C(c1noc2c1CCCC2)N1CCc2ccccc2C1 | 0% |
| CC(Sc1cccc[n+]1[O-])C(=O)Nc1cccc(S(=O)(=O)N2CCOCC2)c1 (stereo not given) | 1% |
| NC(=O)c1nnsc1-c1ccc(-c2snnc2C(N)=O)cc1 | 1% |
| Fc1ccc(CNc2nc3ccccc3n3nnnc23)cc1 | 2% |
| Cc1ccc(-c2nn(-c3ccccc3)cc2/C=C2\SC(=S)N(CCCCCC(=O)O)C2=O)o1 | 48% (active) |
| COC(=O)c1c(C)[nH]c(C)c1-c1ccc([N+](=O)[O-])cc1 | 0% |
| Cc1ccn2cc(C(=O)NC3CCN(Cc4ccccc4)CC3)nc2c1 | 0% |
| O=C(N/N=C/c1cccc(Br)c1)c1ccc(N2CCCC2=O)cc1 | 0% |
| O=C(C1CCCN(S(=O)(=O)c2ccc([N+](=O)[O-])cc2)C1)N1CCCCC1 (stereo not given) | 53% (active) |
| COc1cc(/C=N/NC(=O)c2cc(C)n(-c3ccc(F)cc3)c2C)cc(OC)c1O | 0% |
| Cc1ccc(C(CNC(=O)Nc2cccc(C)c2)N2CCN(C)CC2)cc1 (stereo not given) | 53% (active) |
| CCSc1nc(O)c(C(c2cccc(OC)c2)c2c(O)nc(SCC)[nH]c2=O)c(=O)[nH]1 | 9% |
| CN(C)c1ccc(NC(=S)N(CCc2ccccc2)C2CC(=O)N(c3c(Cl)cccc3Cl)C2=O)cc1 (stereo not given) | 1% |
| O=C(Nc1ccc(N2CCOCC2)cc1)c1cccc(S(=O)(=O)N2CCOCC2)c1 | 2% |
| CCOc1cc(NC(=S)NCc2ccco2)c(OCC)cc1NC(=O)c1ccco1 | 0% |
| Cc1nn(CC(=O)NCc2ccccn2)c(C)c1[N+](=O)[O-] | 1% |
| NC(=O)C1CCN(C(=O)c2ccc3c(=O)n(Cc4cccc(Br)c4)c(=S)[nH]c3c2)CC1 | 69% (active) |
| Cc1ccc(S(=O)(=O)CCC(=O)OCC(=O)NCCc2ccc(S(N)(=O)=O)cc2)cc1 | 0% |

| SMILES | inhibition of aptamer binding |
| --- | --- |
| CCN1/C(=C/c2ccc3ccc(C)cc3[n+]2CC)Sc2ccccc21 | 94% (active) |
| O=C(NCc1cccc(Cl)c1)C1CCN(c2nnc(N3CCCC3=O)s2)CC1 | 0% |
| Cc1cccc(N(C(=O)c2sc(C)nc2C)C(C(=O)NCC2CCCO2)c2ccccc2)c1 (stereo not given) | 1% |
| O=C(N1CCCC1)C12CC3CC(C1)CC(C(=O)N1CCCC1)(C3)C2 | 3% |
| Cc1nc(S(=O)(=O)c2ccc(Br)cc2)nc2c1CCC2 | 5% |
| Cc1ccc(CN2C(=O)N/C(=C/c3cc(C)n(-c4ccccn4)c3C)C2=O)cc1 | 1% |
| CCc1ccc2oc(=O)cc(CN3CCCCC3C)c2c1 (stereo not given) | 0% |
| CCCCN(CC)C(=O)c1ccc2c(c1)OCO2 | 3% |
| COc1ccc(-c2ocnc2C(=O)Nc2ccc3c(c2)CCC3)cc1 | 8% |
| Cc1ccc(OCc2cc(C(=O)N(C)CCn3ccnc3C)no2)cc1C | 4% |
| NC(=O)c1ccsc1NC(=O)COC(=O)Cc1n[nH]c(=O)c2ccccc12 | 2% |
| CCC(C)(C(=O)NC1CCCCC1)N(C)C(=O)c1ccc2c(c1)OCO2 (stereo not given) | 47% (active) |
| Cc1ccc(S(=O)(=O)NCCSC(C)(C)C)cc1 | 1% |
| O=C(NCC12CC3CC(C1)CC(CNC(=O)N1CCCC1)(C3)C2)N1CCCC1 | 54% (active) |
| CC(C)(C)Nc1nc(-c2ccccn2)nc2ccccc12 | 0% |
| COc1ccc(S(=O)(=O)N2CCOCC2)cc1C(=O)NC1CCCCC1 | 3% |
| Cc1ccc(S(=O)(=O)C2(S(=O)(=O)c3ccc(C)cc3)CCCC2)cc1 | 0% |
| O=C1[C@@H]2C(c3cccnc3)=NO[C@@H]2C(=O)N1c1ccc(Cl)cc1Cl | 4% |
| CC1O[C@H](OC2C(COC3OC(CO)C(O)[C@H](O)C3O)OC(OC3CC[C@]4(C)C(CC[C@@]5(C)[C@@H]4C=C[C@]46OC[C@@]7(CCC(C)(C)C[C@H]74)C(O)C[C@@]56C)C3(C)C)C(O)C2O)C(O)C(O)C1O (stereo not given in full) | 0% |
| CCOc1cc2[nH]c(=S)n(Cc3ccc(C(=O)N4CCN(C)CC4)cc3)c(=O)c2cc1OCC | 0% |
